Source: PubChem BioAssay (National Center for Advancing Translational Sciences (NCATS))
In the library only some 3.7% were active in any assay of this set; here they are far more common.
HepG2 tox – HepG2 cytotoxicity, counter-screen for TGF-b inhibitors; HepG2 CAGA-GFP viability, ATP luminescence, 18 h; Potency, µM (doses to about 46.1 µM), without a hit: at the top dose activity change, negative = cytotoxicity, most hits filed as cytotoxic; 410,000 tested, 0.76% active; AID 588856
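CellTiter-Glo luminescence gave cytotoxicity after 18 hours at 37 degrees C. The cells were HepG2 CAGA-GFP in 1% FBS DMEM, stimulated with 500 pg/mL TGF-beta after compound addition. %Activity was normalised to no-cell wells (complete cell-killing) and DMSO (no toxicity), and curves were fitted and classified.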
ATXN2 expr inh – reduces ATXN2 reporter expression in HEK-293 cells. HEK-293 ATXN2-luciferase reporter, luminescence, 24 h. Potency, µM (highest dose often 57 µM), inactives show top-dose activity change, negative = inhibition, usual class: inhibitors. 360,000 tested, 0.72% active. AID 1745845; also: % is scaled to controls: 0 for no effect and ±100 for the full control effect; nearly all actives have a fitted effect of over 55% in size
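ATXN2-luciferase reporter cells (luciferase flanked by upstream and downstream ATXN2 gene portions) were treated 24 h at 37 °C with compounds at up to 57 uM. SteadyGlo luminescence gave expression; GF-AFC fluorescence gave viability.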
TGFb SMAD3 inh – TGF-b pathway inhibition; HepG2 CAGA-GFP TGF-b/SMAD3 reporter, GFP fluorescence, 18 h; TGF-beta stimulated, 500 pg/mL final; Potency, µM (doses to about 46.1 µM), for inactives: at the highest dose activity, negative = inhibition, actives largely listed as inhibitors; 410,000 tested, 1.2% active; AID 588855; also: % is scaled to controls: 0 for no effect and ±100 for the full control effect; nearly all actives have a fitted effect of over 65% in size
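HEPG2 CAGA-GFP reporter cells (1000/well, DMEM with 1% FBS) received compounds, then recombinant TGF-beta at 500 pg/mL final for 18 hours at 37 degrees C. Per-cell GFP summed per well was normalised to unstimulated and stimulated DMSO controls before curve fitting.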
GLP1R inv ag – GLP-1 receptor (human) inverse agonism | P43220 | HEK293 GLP-1R CRE-luciferase, luminescence, 24 h; GLP-1R form is constitutively active | Potency, µM (doses to about 38.3 µM), for the others: at the highest dose activity change, negative = inhibition, usual class: inhibitors | 410,000 tested, 1.6% active; also: % is scaled to controls: 0 for no effect and ±100 for the full control effect; nearly all actives have a fitted effect of over 55% in size
Target sequence (P43220 whole entry, looked up): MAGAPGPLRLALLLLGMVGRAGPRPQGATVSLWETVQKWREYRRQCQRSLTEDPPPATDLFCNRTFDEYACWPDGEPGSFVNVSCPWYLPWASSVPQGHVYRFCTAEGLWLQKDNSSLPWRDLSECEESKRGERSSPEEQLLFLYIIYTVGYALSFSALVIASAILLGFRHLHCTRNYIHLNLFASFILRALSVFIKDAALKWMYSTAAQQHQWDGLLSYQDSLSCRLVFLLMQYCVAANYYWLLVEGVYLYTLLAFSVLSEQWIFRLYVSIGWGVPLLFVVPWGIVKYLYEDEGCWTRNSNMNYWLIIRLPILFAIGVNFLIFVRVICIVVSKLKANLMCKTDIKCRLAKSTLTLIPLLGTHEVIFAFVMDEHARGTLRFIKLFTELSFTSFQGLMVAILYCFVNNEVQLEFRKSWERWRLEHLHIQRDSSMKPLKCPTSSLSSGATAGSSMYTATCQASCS
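Inverse agonists were sought by their lowering of basal cAMP reporter luciferase output in HEK293 cells stably carrying constitutively active human GLP-1R, after 24 h compound treatment.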
GLP-1R agonist – activates the human GLP-1 receptor. P43220. HEK293 GLP-1R CRE-luciferase, luminescence, 4-6 h; cells express a hypersensitive GLP-1R form. Potency, µM (highest dose often 45.6 µM), inactives show top-dose activation, usual class: activators. 380,000 tested, 0.007% active. AID 624172; also: % of control where 0% means no effect
ATXN viability – reduces viability in counter-screen for ATXN expression inhibitors; Potency, µM (highest dose often 56.7 µM), hits mostly cytotoxic; 400,000 tested, 0.49% active; S2 cells (HEK-293 line with an ATXN2-luciferase reporter) viability, CellTiter-Fluor protease fluorescence, 24 h; AID 651635; also: nearly all actives have a fitted effect of over 40% in size
* = called active by the depositor; i = inactive; ? = inconclusive; . = not tested or not shown; [ ] = another dose, or the depositor's remark. Calls follow the shape of the dose curve; as a rule, active = well fitted curve in the direction sought with a large enough effect; inconclusive = small, poorly fitted or top-dose-only effect, or another doubt; inactive = no such curve, though single readings can be large; an effect the other way counts as inactive or inconclusive. Potency is read from the fitted curve at half-maximal effect.

SMILES | HepG2 tox | ATXN2 expr inh | TGFb SMAD3 inh | GLP1R inv ag | GLP-1R agonist | ATXN viability
COc1cc(N2C(=O)C=CC2=O)ccc1N1C(=O)C=CC1=O | -103% | ? | ? | ? | -34% | .
Cc1cccc(OCCn2nnc3sc4c(c3c2=O)CCCC4)c1 | -22% | 26% | 2% | -29% | . | i
Cc1ccc(C(C)C)c(OCCCCN2CCNCC2)c1 | -41% | . | 2% | 2.2µM* | -6% | ?
CN1CCN(C(CNC(=O)Nc2ccc(Cl)cc2)c2ccc(F)cc2)CC1 (stereo not given) | -17% | -1% | 2% | ? | 11% | i
Cc1c(C)n(Cc2ccccc2)c2ccc(C(=O)OCCCN(C)C)cc12 | 18µM* | -31% | ? | ? | ? | ?
CS(=O)(=O)c1ccc2nc(NC(=O)c3cccc(NS(=O)(=O)c4ccc(F)c(F)c4)c3)sc2c1 | -26% | -7% | 18µM* | ? | -14% | i
NC(CO)(CO)CO | . | 5% | . | . | -2% | i
CCOc1ccc(C(=O)/C=C/Nc2ccc(S(=O)(=O)N=C(N)N)cc2)cc1 | -5% | -17% | 20µM* | 14% | -1% | ?
CC(=O)Nc1ccc(C(=O)OCc2ccc(Cl)cc2)cc1 | -18% | 3% | ? | 0% | 12% | i
COc1ccc(OCCNC(=O)C2(C)CCN2Cc2ccc3ccccc3c2)cc1 (stereo not given) | -56% | ? | 14µM* | ? | 15% | ?
CN(C)c1ccc(Cn2ccc3ccccc32)cc1 | -55% | . | ? | . | . | .
Fc1ccc(-[n+]2nc(Nc3ccccc3)sc2-c2c3ccccc3cc3ccccc23)cc1 | 11µM* | 25µM* | 11µM* | 11µM* | 2% | 11µM*
Cc1cc(C(=O)CCl)c(C)n1Cc1ccco1 | -26% | ? | ? | -11%[0.307 µM] | -33% | 25µM*
Cc1cc(C(C)(C)C)oc1C(=O)N(CC(=O)NC1CCCC1)c1c(C)cccc1C | 16µM* | ? | ? | ? | -1% | ?
CCNc1ccc(Br)cc(C(=O)/C=C/c2ccc(Cl)cc2Cl)c1=O | -69% | 32µM* | -3% | ? | -2% | ?
C/C(Cn1nnc([N+](=O)[O-])n1)=N\NC(=O)c1ccccc1O | -19% | -29% | -42% | 8% | -4% | i
CC1(COc2ccc(CC3SC(=O)NC3=O)cc2)CCCCC1 (stereo not given) | . | 69% | . | . | -3% | i
CN(C(=O)COC(=O)c1ccccc1Nc1ccccc1)c1c(N)n(Cc2ccccc2)c(=O)[nH]c1=O | 14% | ? | ? | ? | 5% | i
CCc1ccc(NC(=O)c2sc3nc(C)c(Cl)c(C)c3c2NC(=O)c2ccccc2)cc1 | -10% | 22% | 6% | 17% | 6% | i
CC1=NN(c2ccccc2)C(=O)/C1=C\C=C1\N(C)c2ccccc2C1(C)C | 17% | -12% | -7% | 11µM* | -1% | i
OCC1(Cc2ccccc2)CCN(Cc2cnc(-c3cccc4ccccc34)nc2)CC1 | -18% | -2% | -9% | 8.9µM* | 16% | i
CC(C)(C)NC(=O)[C@H]1CC[C@H]2[C@@H]3CC=C4C=C(C(=O)O)CC[C@@]4(C)[C@H]3CC[C@]12C | . | . | . | . | -6% | .
O=C(c1ccccc1)c1sc(N2CCCCCC2)nc1-c1ccccc1 | -9% | 2% | ? | 5µM* | 12% | i
Cc1oc2ncn(CC(C)C)c(=O)c2c1C(=O)Nc1cc(F)ccc1F | 3% | 35µM* | -5% | -22% | . | ?
COc1cc(/C=C2/SC(=S)NC2=O)ccc1OS(=O)(=O)c1ccc(C)cc1 | -16% | -16%[11.3 µM] | 16µM* | ? | -1% | i
NC(=O)c1ccc(N=Cc2ccc([N+](=O)[O-])s2)cc1 | -92% | ? | -20% | -15% | -4% | ?
COCc1c(C(=O)NC2CCCC2)cnn1-c1nccc(-c2cc(C)sc2C)n1 | . | . | . | . | . | i
O=C1C=CC(=O)c2c1ccc1c2ccc2ccccc21 | . | . | . | . | . | i
